Results reported in PubChem BioAssay (NCATS).
Inconclusive results are not listed. Calls of active or inactive are those of the source. Calls come from the whole dose curve; as a rule, active = well fitted inhibition curve with a large enough effect; inconclusive = small, poorly fitted or top-dose-only effect; inactive = flat fitted curve, though single readings scatter.

Tests used:
Assay in all cases: qHTS profiling for inhibitors of Plasmodium falciparum proliferation (AID 504749); note: nearly all actives have a fitted effect of over 60% in size
Conditions in all cases: P. falciparum in erythrocytes, SYBR Green DNA, 72 h; series mostly up to 28.7 µM
CP237 = system: CP237
How it was run: (§1)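 P. falciparum-infected erythrocytes (0.3% parasitemia, 2.5% hematocrit) incubated with compound 72 h at 37 C, 5% CO2. Parasite DNA detected by SYBR Green after lysis, overnight at room temperature; normalised to 0.29 uM artemisinin and DMSO.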

CP238 = system: CP238
How it was run: as §1

CP247 = system: CP247
How it was run: as §1

CP250 = system: CP250
How it was run: as §1

CP252 = system: CP252
How it was run: as §1

CP256 = system: CP256
How it was run: as §1

CP260 = system: CP260
How it was run: as §1

CP262 = system: CP262
How it was run: as §1

CP265 = system: CP265
How it was run: as §1

CP266 = system: CP266
How it was run: as §1

CP268 = system: CP268
How it was run: as §1

CP269 = system: CP269
How it was run: as §1

CP286 = system: CP286
How it was run: as §1

CP291 = system: CP291
How it was run: as §1

CP297 = system: CP297
How it was run: as §1

CP305 = system: CP305
How it was run: as §1

CP315 = system: CP315
How it was run: as §1

CP325 = system: CP325
How it was run: as §1

CP329 = system: CP329
How it was run: as §1

CP335 = system: CP335
How it was run: as §1

Measured: Potency
Potency is the fitted concentration of half-maximal effect.

CCCCN=C(N)N=C(N)N
inactive: all assays above

C#C[C@]1(OC(C)=O)CC[C@H]2[C@@H]3CCC4=C/C(=N/O)CC[C@@H]4[C@H]3CC[C@@]21CC
not listed: CP335
inactive: all other assays above

Cc1ccccc1OCC(O)CO (stereo unspecified)
inactive: all assays above

O=C(NCCc1c[nH]c2ccccc12)c1cccnc1
inactive: all assays above

CCOc1ccccc1OCCN[C@H](C)Cc1ccc(OC)c(S(N)(=O)=O)c1
inactive: all assays above

C=CCN1CCc2nc(N)sc2CC1
not listed: CP335
inactive: all other assays above

CCCCCCCCCCCCSCCOCCO
inactive: all assays above

COc1cc(C(=O)NCc2ccc(OCCN(C)C)cc2)cc(OC)c1OC
inactive: all assays above

c1ccc(CC2=NCCN2)cc1
not listed: CP335
inactive: all other assays above

c1ccc(-c2nc[nH]c2-c2ccccc2)cc1
inactive: all assays above

CCOC(=O)C(C#N)=C(c1ccccc1)c1ccccc1
inactive: all assays above

CCCCCCCCCCCCCCCC(=O)O
inactive: all assays above

C[C@@H](O)[C@H]1C(=O)N2C(C(=O)O)=C(S[C@@H]3CN[C@H](CNS(N)(=O)=O)C3)[C@H](C)[C@H]12
inactive: all assays above

O[C@@H](c1cc(C(F)(F)F)nc2c(C(F)(F)F)cccc12)[C@H]1CCCCN1
active: CP237 25.1 nM | CP238 44.7 nM | CP247 70.8 nM | CP250 63.1 nM | CP252 31.6 nM | CP256 63.1 nM | CP260 31.6 nM | CP262 190 nM | CP265 35.5 nM | CP266 601 nM | CP268 151 nM | CP269 53.6 nM | CP286 112 nM | CP291 151 nM | CP297 107 nM | CP305 213 nM | CP315 169 nM | CP325 135 nM | CP329 269 nM | CP335 107 nM

CCOc1ccc(NC(C)=O)cc1
not listed: CP335
inactive: all other assays above

Cc1c(-c2ccccc2)oc2c(C(=O)OCCN3CCCCC3)cccc2c1=O
inactive: all assays above

CCN(CC)CCNC(=O)COc1ccc(OC)cc1
inactive: all assays above

CCN(CC)CCNc1ccc(CO)c2sc3ccccc3c(=O)c12
active: CP237 891 nM | CP238 1000 nM | CP247 891 nM | CP250 1000 nM | CP252 562 nM | CP256 1780 nM | CP260 794 nM | CP265 1580 nM | CP266 5360 nM | CP268 3380 nM | CP269 1900 nM | CP286 2000 nM | CP291 4780 nM | CP297 1690 nM | CP305 3790 nM | CP315 6010 nM | CP325 4780 nM | CP329 4780 nM | CP335 1510 nM
inactive: CP262

CCN1/C(=C/C=C/c2sc3ccccc3[n+]2CC)Sc2ccccc21
active: CP237 158 nM | CP238 126 nM | CP247 251 nM | CP250 178 nM | CP252 141 nM | CP256 100 nM | CP260 158 nM | CP262 190 nM | CP265 224 nM | CP266 675 nM | CP268 536 nM | CP269 379 nM | CP286 50.1 nM | CP291 379 nM | CP297 849 nM | CP305 190 nM | CP315 757 nM | CP325 601 nM | CP329 426 nM | CP335 107 nM

O=C(O)Cc1csc(-c2ccc(Cl)cc2)n1
inactive: all assays above

CC[C@H](c1ccc(O)cc1)[C@@H](CC)c1ccc(O)cc1
inactive: all assays above

CC(=O)NC(=O)c1ccccc1O
inactive: all assays above

Oc1ccccc1C=NCc1ccccc1
inactive: all assays above

Cc1cc(C)cc(OCC2CNC(=O)O2)c1 (stereo unspecified)
inactive: all assays above

Nc1ccc(C(=O)NCC(=O)O)cc1
inactive: all assays above

COc1cc(C)nc(-n2nc(C)cc2OC)n1
inactive: all assays above

COP(=O)(OC)OC(c1ccc(Cl)cc1)P(=O)(OC)OC (stereo unspecified)
inactive: all assays above
